Values joined by “and” are separate entries in the source; they are usually repeats but may differ in a detail not shown here. Equal entries are not always repeated. Results filed as inconclusive are left out. A call without a number means that no potency is given here. Some compounds were tested as several samples or in several runs, with calls that do not always agree. Active and inactive are the calls of the source. Unless noted, the call rests on the fitted dose curve; in most records, active means well fitted curve in the direction sought with a large enough effect in the repeat runs; inconclusive means weak or mixed curves; inactive means no such curve, though single readings can be large; an effect the other way counts as inactive or inconclusive.
What was measured:
[1] = qHTS assay to identify small molecule agonists of H2AX (AID 1224845; active means well fitted activation curve with a large enough effect in the signal ratio in the repeat runs, not every such curve was filed as active; the % refers to the signal ratio)
Outline: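 Phospho-H2AX Ser139 measured by HTRF (ex 320 nm; em 665 and 620 nm) after 24 hr antibody incubation. Compounds, 15 concentrations, 0.76% DMSO, were applied to CHO-K1 cells for 3hr at 37C before lysis.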

[2] = qHTS assay to identify small molecule agonists of H2AX - cell viability counter screen (AID 1224847; calls by dose curve; further: top concentration of the series differs between compounds; nearly all actives have a fitted effect of over 30% in size)
Outline: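 Compounds tested at 15 concentrations were incubated 3 hr at 37C with wild-type CHO-K1 cells; cellular ATP-based luminescence (CellTiter-Glo) indicated viability.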

[3] = qHTS RealTime-Glo MT Cell Viability Assay in HEK293 cells - 32 hour (AID 1224868); further: nearly all actives have a fitted effect of over 50% in size; further: potency means the concentration at half of the fitted maximal effect
Outline: (§1)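 Assay medium contained NanoLuc luciferase plus cell-permeant prosubstrate, added with HEK293 cells at 600 cells/well. After 5 h at 37 C/5% CO2 compounds were added; plates stayed at 37 C for 40 h with serial luminescence reads.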

[4] = A CellTox Green Cytotoxicity Assay to monitor cytotoxicity in HEK293 cells - 0 hour (AID 1224869); further: nearly all actives have a fitted effect of over 50% in size
Outline: (§2)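 Cells (HEK293, 600/well) and dye reagent are dispensed together. After 5 h at 37 C, 23 nL compound is pinned in. Plates stay at 37 C for 40 h with fluorescence read at 0h, 8h, 16h, 24h, 32h and 40h.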

[5] = qHTS RealTime-Glo MT Cell Viability Assay in HepG2 cells - 40 hour (AID 1224870); further: nearly all actives have a fitted effect of over 50% in size
Outline: (§3)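 Real-time viability: cells seeded at 600 per well together with NanoLuc and cell-permeant prosubstrate, compounds added after 5 h incubation. Luminescence tracked at 0, 8, 16, 24, 32 and 40 h of exposure.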

[6] = A CellTox Green Cytotoxicity Assay to monitor cytotoxicity in HEK293 cells - 40 hour (AID 1224871); further: nearly all actives have a fitted effect of over 45% in size; further: potency means the concentration at half of the fitted maximal effect
Outline: as §2

[7] = qHTS RealTime-Glo MT Cell Viability Assay in HEK293 cells - 16 hour (AID 1224872); further: top concentration of the series differs between compounds; nearly all actives have a fitted effect of over 50% in size
Outline: as §1

[8] = qHTS RealTime-Glo MT Cell Viability Assay in HepG2 cells - 8 hour (AID 1224873); further: nearly all actives have a fitted effect of over 55% in size
Outline: as §3

[9] = qHTS RealTime-Glo MT Cell Viability Assay in HEK293 cells - 40 hour (AID 1224874); details: RealTime-Glo luminescence; max response: stronger effect = lower value; further: nearly all actives have a fitted effect of over 50% in size; further: potency means the concentration at half of the fitted maximal effect
Outline: (§4)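 Real-time viability in HEK293: signal arises when living cells convert a prosubstrate for NanoLuc in the medium, so luminescence tracks viable cell number. Compound (23 nL, DMSO) added 5 h post-seeding; kinetic reads at 0–40 h, 37 C.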

[10] = A CellTox Green Cytotoxicity Assay to monitor cytotoxicity in HEK293 cells - 24 hour (AID 1224875); further: series mostly up to about 77 µM; nearly all actives have a fitted effect of over 45% in size
Outline: as §2

[11] = qHTS RealTime-Glo MT Cell Viability Assay in HepG2 cells - 32 hour (AID 1224877); further: nearly all actives have a fitted effect of over 55% in size
Outline: (§5)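 qHTS, HepG2, 600 cells/well, RealTime-Glo (NanoLuc + prosubstrate) added with cells; 5 h preincubation; DMSO compound addition; 37 C; luminescence at 0/8/16/24/32/40 h.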

[12] = A CellTox Green Cytotoxicity Assay to monitor cytotoxicity in HepG2 cells - 24 hour (AID 1224878); further: nearly all actives have a fitted effect of over 45% in size
Outline: (§6)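 Cells and non-lytic dye reagent are dispensed together (600 HepG2 cells/well) and incubated 5 h before DMSO compound transfer. Kinetic fluorescence is then recorded in the same wells during 40 h at 37 C.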

[13] = A CellTox Green Cytotoxicity Assay to monitor cytotoxicity in HepG2 cells - 40 hour (AID 1224879); further: nearly all actives have a fitted effect of over 40% in size
Outline: as §6

[14] = qHTS RealTime-Glo MT Cell Viability Assay in HEK293 cells - 0 hour (AID 1224880); further: top concentration of the series differs between compounds; nearly all actives have a fitted effect of over 45% in size
Outline: as §4

[15] = A CellTox Green Cytotoxicity Assay to monitor cytotoxicity in HEK293 cells - 32 hour (AID 1224881); further: nearly all actives have a fitted effect of over 40% in size; further: potency means the concentration at half of the fitted maximal effect
Outline: as §2

[16] = A CellTox Green Cytotoxicity Assay to monitor cytotoxicity in HepG2 cells - 16 hour (AID 1224876); further: nearly all actives have a fitted effect of over 45% in size
Outline: as §6

[17] = qHTS RealTime-Glo MT Cell Viability Assay in HepG2 cells - 24 hour (AID 1224867); further: nearly all actives have a fitted effect of over 50% in size
Outline: as §5

[18] = qHTS assay to identify small molecule agonists of the hypoxia (HIF-1) signaling pathway (AID 1224846; active means well fitted activation curve with a large enough effect in the signal ratio in the repeat runs, not every such curve was filed as active; the % refers to the signal ratio)
Outline: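 Compounds from the Tox21 10K library, dissolved in DMSO, are tested for induction of a hypoxia response element–controlled beta-lactamase reporter in ME-180 cells. Exposure lasts 17 hrs at 37C after a 5 hr settling period, followed by CCF4-AM FRET substrate.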

Row | Compound | Potency [1] | Potency [2] | Potency [3] | Potency [4] | outcome [5] | Potency [6] | Potency [7] | outcome [8] | max response [9] | Potency [10] | outcome [11] | Potency [12] | Potency [13] | Potency [14] | Potency [15] | Potency [16] | outcome [17] | outcome [18] | Potency [9]
1 | O=C1OC(c2ccc(O)cc2)(c2ccc(O)cc2)c2ccccc21 | inactive | inactive | inactive | inactive | inactive | inactive | inactive | inactive | -0.757% (inactive) | inactive | inactive | inactive | inactive | inactive | inactive | – | – | – | –
2 | NC(=O)OCC(COC(N)=O)c1ccccc1 | inactive | inactive | inactive | inactive | inactive | – | inactive | inactive | 1.64% (inactive) and -0.593% (inactive) | inactive | inactive | inactive | – | inactive | inactive | inactive | – | – | –
3 | CC(C)=CCC/C(C)=C/CO | inactive | inactive | inactive | inactive | inactive | – | inactive | inactive | 7.58% (inactive) and 13.8% (inactive) and -0.309% (inactive) | inactive | inactive | inactive | inactive | inactive | inactive | – | inactive | – | –
4 | C[C@]12CC[C@@H]3c4ccc(O)cc4CC[C@H]3[C@@H]1CCC2=O | inactive | inactive | – | inactive | inactive | 49 µM (active) and inactive | inactive | inactive | – | inactive | inactive | – | inactive | inactive | 49 µM (active) and inactive | inactive | – | inactive | –
5 | COc1cc2c(c(OC)c1OC)-c1ccc(OC)c(=O)cc1[C@@H](NC(C)=O)CC2 | inactive | inactive | 24.3 nM (active) | inactive | inactive | – | inactive | inactive | – | inactive | inactive | inactive | – | inactive | inactive | inactive | – | inactive | 21.6 nM (active)
6 | CC1=NN(c2ccccc2)C(=O)C1 | inactive | inactive | inactive | inactive | inactive | inactive | inactive | inactive | -0.0619% (inactive) and 3.79% (inactive) and -1.74% (inactive) | inactive | inactive | inactive | inactive | inactive | inactive | inactive | – | – | –
7 | CC(C)(C)NCC(O)c1ccc(O)c(CO)c1 (configuration not stated) | inactive | inactive | inactive | inactive | inactive | – | inactive | inactive | 9.56% (inactive) and 4.37% (inactive) | inactive | inactive | – | inactive | inactive | inactive | inactive | – | inactive | –
8 | CC1=C(/C=C/C(C)=C/C=C/C(C)=C/C(=O)O)C(C)(C)CCC1 | inactive | inactive | inactive | inactive | inactive | – | inactive | inactive | -20% (inactive) and -18.8% (inactive) and -12.7% (inactive) | inactive | inactive | – | inactive | inactive | inactive | inactive | – | – | –
9 | CN/C(=C\[N+](=O)[O-])NCCSCc1ccc(CN(C)C)o1 | inactive | inactive | inactive | inactive | inactive | inactive | inactive | inactive | 4.86% (inactive) and 0.756% (inactive) | inactive | inactive | inactive | – | inactive | inactive | – | – | – | –

— PubChem BioAssay (Tox21)
